This note sets out measurements from PMC7862700, “An all-to-all approach to the identification of sequence-specific readers for epigenetic DNA modifications on cytosine”.

What all share (assay): DAPPL (digital affinity profiling via proximity ligation, sequencing); 10 mM Tris-HCl pH 7.5, 50 mM NaCl, 1 mM DTT, 4% glycerol, room temperature, 30 min; GST-TFs on glutathione beads, 16-mer random dsDNA library, 0.1% formaldehyde crosslink after washing; high values mean tight binding
The target in one experiment is T1, FEV (Homo sapiens, UniProt Q99581 1-238).
T1 sequence: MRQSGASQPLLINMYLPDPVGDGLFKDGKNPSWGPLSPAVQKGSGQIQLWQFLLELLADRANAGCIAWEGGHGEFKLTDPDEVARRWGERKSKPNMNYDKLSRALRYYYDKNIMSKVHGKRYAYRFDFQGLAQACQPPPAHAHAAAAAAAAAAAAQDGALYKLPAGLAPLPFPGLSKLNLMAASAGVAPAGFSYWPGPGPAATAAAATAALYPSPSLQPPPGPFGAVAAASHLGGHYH
The settings on record: protein: recombinant; tags: N-terminal GST; dsDNA, one strand shown. The procedure, abridged:
(§1)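 Pools were built from human transcription factors expressed in yeast as GST fusions, captured on glutathione beads and DNA-barcoded, along with a tag-only sample. Incubation with 200 nmole of a 16-mer random double-stranded DNA library lasted 30 min at room temperature in Tris/NaCl/DTT/glycerol buffer, and was followed by washing, 0.1% formaldehyde crosslinking, proximity ligation, PCR amplification and Illumina NextSeq500 sequencing. Binding signal is the quotient of each hexamer's read frequency for a factor and its frequency for the tag-only sample.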

The target of the next experiment is ETV5 (Homo sapiens, UniProt P41161 1-510). The settings on record: protein: recombinant; tags: N-terminal GST; dsDNA, one strand shown. The procedure, abridged:
as §1

In another experiment the target is HSF1 (Homo sapiens, UniProt Q00613 1-529). The settings on record: protein: recombinant; tags: N-terminal GST; chain copies: 3; dsDNA, one strand shown. The procedure, abridged:
as §1

For the next experiment, the target named is T2, SPIC (Homo sapiens, UniProt Q8N5J4 1-248).
T2 sequence: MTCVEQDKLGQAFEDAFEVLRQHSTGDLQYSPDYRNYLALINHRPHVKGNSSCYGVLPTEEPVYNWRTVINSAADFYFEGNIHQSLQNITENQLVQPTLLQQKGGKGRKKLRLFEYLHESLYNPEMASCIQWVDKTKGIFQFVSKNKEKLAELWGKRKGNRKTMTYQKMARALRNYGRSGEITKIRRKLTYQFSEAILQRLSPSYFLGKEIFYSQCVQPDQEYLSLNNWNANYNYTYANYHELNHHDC
Particulars: protein: recombinant; tags: N-terminal GST; dsDNA, one strand shown. The procedure, abridged:
as §1

In the next experiment the target is ELF4 (Homo sapiens, UniProt Q99607 1-663). The settings on record: protein: recombinant; tags: N-terminal GST; dsDNA, one strand shown. The procedure, abridged:
as §1

The target in the next experiment is T3, ELK4 (Homo sapiens, UniProt P28324-2 1-405).
T3 sequence: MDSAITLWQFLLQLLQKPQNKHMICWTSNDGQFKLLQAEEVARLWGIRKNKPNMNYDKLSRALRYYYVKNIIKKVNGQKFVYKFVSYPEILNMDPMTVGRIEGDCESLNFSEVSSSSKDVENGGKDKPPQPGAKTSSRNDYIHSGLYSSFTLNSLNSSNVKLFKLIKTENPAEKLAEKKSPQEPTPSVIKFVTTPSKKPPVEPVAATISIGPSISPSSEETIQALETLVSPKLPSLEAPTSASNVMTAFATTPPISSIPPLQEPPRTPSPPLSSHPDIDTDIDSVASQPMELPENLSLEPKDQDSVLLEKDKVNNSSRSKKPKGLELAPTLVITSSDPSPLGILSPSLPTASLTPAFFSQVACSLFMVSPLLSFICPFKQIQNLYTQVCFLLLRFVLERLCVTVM
Particulars: protein: recombinant; tags: N-terminal GST; dsDNA, one strand shown. The procedure, abridged:
as §1

For the next experiment, the target named is T4, ETV2 (Homo sapiens, UniProt O00321 1-342).
T4 sequence: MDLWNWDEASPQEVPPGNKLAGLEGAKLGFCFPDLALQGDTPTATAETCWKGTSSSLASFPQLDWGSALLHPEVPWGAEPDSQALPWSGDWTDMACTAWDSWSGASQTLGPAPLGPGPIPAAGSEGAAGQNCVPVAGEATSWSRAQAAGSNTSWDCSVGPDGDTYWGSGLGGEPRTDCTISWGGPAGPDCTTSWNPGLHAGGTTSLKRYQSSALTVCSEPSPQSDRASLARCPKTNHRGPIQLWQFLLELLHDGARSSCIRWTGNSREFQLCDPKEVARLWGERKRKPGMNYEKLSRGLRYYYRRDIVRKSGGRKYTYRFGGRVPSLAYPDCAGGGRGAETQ
Particulars: protein: recombinant; tags: N-terminal GST; dsDNA, one strand shown. The procedure, abridged: as §1

The next experiment concerns the target T5, ELF3 (Homo sapiens, UniProt P78545 1-371).
T5 sequence: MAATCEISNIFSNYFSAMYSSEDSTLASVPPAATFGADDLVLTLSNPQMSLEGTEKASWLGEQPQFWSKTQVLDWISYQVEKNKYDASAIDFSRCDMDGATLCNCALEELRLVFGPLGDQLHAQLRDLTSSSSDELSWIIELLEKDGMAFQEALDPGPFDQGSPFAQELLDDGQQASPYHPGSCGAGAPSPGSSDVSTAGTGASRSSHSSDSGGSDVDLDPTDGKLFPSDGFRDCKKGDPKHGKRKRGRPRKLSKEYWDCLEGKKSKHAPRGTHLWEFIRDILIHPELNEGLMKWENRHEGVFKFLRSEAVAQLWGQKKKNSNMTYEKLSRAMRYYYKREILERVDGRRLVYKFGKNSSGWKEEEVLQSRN
The settings on record: protein: recombinant; tags: N-terminal GST; dsDNA, one strand shown. The procedure, abridged:
as §1

In the next experiment the target is CRX (Homo sapiens, UniProt O43186 1-299). The settings on record: protein: recombinant; tags: N-terminal GST; dsDNA, one strand shown. The procedure, abridged:
as §1

The target in a further experiment is ETV1 (Homo sapiens, UniProt P50549 1-477). The settings on record: protein: recombinant; tags: N-terminal GST; dsDNA, one strand shown. The procedure, abridged: as §1
Another experiment has as its target T6, ERF (Homo sapiens, UniProt P50548 1-548).
T6 sequence: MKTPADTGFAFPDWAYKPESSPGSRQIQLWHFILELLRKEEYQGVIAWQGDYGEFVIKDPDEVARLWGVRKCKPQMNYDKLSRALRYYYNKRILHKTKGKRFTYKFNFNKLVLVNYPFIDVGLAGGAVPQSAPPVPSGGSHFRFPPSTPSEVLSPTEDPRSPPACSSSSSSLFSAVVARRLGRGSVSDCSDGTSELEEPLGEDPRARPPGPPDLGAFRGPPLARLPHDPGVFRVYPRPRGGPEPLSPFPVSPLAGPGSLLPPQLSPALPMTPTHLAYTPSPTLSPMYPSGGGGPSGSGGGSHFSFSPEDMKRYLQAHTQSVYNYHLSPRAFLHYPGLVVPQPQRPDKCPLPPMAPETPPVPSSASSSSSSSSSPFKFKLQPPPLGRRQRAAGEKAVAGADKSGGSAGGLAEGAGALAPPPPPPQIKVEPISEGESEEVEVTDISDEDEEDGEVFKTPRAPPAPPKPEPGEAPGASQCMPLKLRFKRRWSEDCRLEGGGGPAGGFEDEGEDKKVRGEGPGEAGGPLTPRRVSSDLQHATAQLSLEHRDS
Particulars: protein: recombinant; tags: N-terminal GST; dsDNA, one strand shown. The procedure, abridged:
as §1

In another experiment the target is T7, ETV3L (Homo sapiens, UniProt Q6ZN32 1-361).
T7 sequence: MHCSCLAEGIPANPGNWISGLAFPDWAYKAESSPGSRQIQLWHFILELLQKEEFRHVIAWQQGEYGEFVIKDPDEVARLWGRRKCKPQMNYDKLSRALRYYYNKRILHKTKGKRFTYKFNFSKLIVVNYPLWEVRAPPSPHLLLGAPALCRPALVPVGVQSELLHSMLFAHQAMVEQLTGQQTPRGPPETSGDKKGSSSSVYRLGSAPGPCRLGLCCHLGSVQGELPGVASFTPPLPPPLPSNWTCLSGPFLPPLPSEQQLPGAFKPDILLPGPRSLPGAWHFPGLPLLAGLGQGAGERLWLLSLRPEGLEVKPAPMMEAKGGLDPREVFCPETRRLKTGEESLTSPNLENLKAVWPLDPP
Particulars: protein: recombinant; tags: N-terminal GST; dsDNA, one strand shown. The procedure, abridged:
as §1

The target in the next experiment is T8, ETS2 (Homo sapiens, UniProt P15036 1-469).
T8 sequence: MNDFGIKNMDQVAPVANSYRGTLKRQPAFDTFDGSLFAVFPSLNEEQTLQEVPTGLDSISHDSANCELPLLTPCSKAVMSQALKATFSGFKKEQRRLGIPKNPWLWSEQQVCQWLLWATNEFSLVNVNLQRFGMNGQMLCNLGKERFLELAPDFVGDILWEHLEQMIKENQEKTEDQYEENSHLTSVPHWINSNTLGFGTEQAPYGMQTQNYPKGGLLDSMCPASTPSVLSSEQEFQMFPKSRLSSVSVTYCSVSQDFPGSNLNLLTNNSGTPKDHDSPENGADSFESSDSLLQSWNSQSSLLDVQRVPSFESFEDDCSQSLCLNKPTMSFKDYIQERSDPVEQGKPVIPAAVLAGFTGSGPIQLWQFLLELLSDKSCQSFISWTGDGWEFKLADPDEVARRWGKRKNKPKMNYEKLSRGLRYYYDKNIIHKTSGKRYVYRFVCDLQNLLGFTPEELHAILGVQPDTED
The settings on record: protein: recombinant; tags: N-terminal GST; dsDNA, one strand shown. The procedure, abridged:
as §1

In a further experiment the target is T9, SPDEF (Homo sapiens, UniProt O95238 1-335).
T9 sequence: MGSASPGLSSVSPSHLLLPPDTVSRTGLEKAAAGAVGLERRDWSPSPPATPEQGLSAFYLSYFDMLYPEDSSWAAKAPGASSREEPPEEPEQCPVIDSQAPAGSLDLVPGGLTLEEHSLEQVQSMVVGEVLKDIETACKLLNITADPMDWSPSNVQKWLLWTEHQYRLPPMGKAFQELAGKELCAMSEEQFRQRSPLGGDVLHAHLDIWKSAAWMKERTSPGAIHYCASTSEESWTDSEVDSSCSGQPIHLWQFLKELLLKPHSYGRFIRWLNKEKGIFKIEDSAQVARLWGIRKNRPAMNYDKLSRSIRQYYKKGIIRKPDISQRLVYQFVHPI
Particulars: protein: recombinant; tags: N-terminal GST; dsDNA, one strand shown. The procedure, abridged:
as §1

The target of another experiment is T10, ETV7 (Homo sapiens, UniProt Q9Y603 1-341).
T10 sequence: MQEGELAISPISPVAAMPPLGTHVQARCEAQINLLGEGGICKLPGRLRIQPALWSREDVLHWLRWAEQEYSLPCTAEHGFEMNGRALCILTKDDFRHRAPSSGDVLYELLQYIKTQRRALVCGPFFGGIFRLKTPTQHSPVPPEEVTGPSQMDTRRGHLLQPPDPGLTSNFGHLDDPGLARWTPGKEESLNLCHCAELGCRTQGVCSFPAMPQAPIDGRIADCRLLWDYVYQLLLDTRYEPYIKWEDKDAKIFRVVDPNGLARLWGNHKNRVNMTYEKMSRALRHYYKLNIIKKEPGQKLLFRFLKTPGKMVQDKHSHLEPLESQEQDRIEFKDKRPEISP
The settings on record: protein: recombinant; tags: N-terminal GST; dsDNA, one strand shown. The procedure, abridged:
as §1

Another experiment has as its target T11, ELF5 (Homo sapiens, UniProt Q9UKW6-2 1-255).
T11 sequence: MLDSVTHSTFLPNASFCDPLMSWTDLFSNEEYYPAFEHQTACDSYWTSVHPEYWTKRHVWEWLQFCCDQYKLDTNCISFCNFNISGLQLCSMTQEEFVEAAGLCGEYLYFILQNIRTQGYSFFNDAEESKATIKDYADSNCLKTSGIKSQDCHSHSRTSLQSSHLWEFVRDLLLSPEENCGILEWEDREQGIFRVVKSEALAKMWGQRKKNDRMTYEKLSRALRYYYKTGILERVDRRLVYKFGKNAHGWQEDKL
The settings on record: protein: recombinant; tags: N-terminal GST; dsDNA, one strand shown. The procedure, abridged: as §1

The next experiment deals with T12, ETV3 (Homo sapiens, UniProt P41162-2 1-143).
T12 sequence: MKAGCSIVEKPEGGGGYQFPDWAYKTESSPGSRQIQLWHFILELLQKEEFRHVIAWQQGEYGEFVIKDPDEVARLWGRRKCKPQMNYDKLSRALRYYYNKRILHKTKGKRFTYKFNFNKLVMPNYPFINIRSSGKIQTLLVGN
The settings on record: protein: recombinant; tags: N-terminal GST; dsDNA, one strand shown. The procedure, abridged: as §1

In the next experiment the target is ETV6 (Homo sapiens, UniProt P41212 1-452). The settings on record: protein: recombinant; tags: N-terminal GST; dsDNA, one strand shown. The procedure, abridged:
as §1

ELF4, sequence (Q99607 whole entry): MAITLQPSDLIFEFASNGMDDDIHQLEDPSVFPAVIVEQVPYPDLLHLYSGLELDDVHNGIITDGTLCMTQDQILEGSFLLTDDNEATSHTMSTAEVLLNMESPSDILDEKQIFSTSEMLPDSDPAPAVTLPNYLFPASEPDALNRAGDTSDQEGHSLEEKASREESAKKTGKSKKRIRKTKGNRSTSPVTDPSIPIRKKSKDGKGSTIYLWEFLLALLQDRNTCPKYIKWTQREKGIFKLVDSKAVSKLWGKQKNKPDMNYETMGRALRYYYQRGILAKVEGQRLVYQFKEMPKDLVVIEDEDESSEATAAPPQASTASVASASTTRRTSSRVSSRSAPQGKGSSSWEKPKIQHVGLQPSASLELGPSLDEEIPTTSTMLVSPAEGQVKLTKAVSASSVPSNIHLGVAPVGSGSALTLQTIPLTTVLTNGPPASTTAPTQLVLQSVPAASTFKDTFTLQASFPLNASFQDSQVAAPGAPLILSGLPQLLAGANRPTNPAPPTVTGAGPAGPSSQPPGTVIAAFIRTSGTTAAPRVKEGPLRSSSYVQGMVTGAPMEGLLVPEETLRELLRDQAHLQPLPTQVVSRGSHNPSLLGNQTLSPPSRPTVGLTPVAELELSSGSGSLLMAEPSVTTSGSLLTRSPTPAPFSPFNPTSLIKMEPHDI
CRX, sequence (O43186 whole entry): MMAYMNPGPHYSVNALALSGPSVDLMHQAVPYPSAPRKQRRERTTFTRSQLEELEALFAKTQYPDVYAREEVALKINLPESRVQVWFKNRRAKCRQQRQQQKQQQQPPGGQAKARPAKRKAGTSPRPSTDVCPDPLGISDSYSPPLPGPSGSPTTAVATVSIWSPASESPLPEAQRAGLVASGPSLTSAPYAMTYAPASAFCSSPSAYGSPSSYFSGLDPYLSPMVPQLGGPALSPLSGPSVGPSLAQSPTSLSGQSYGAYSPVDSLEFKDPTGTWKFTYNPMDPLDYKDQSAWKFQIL
HSF1, sequence (Q00613 whole entry): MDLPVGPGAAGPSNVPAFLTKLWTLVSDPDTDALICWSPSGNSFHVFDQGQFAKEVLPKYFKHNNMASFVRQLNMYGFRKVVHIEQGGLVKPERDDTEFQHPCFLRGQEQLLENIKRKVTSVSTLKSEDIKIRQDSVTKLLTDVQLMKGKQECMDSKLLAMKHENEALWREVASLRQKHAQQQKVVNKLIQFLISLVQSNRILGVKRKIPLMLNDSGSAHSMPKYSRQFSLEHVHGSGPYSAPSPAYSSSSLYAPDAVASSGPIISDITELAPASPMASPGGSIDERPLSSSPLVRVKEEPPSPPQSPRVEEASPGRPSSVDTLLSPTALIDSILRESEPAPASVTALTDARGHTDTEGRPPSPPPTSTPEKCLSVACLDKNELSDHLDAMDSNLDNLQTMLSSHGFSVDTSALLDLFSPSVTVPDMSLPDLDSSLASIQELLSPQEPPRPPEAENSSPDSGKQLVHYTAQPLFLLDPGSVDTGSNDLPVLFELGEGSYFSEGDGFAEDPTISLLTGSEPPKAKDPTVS
ETV1, sequence (P50549 whole entry): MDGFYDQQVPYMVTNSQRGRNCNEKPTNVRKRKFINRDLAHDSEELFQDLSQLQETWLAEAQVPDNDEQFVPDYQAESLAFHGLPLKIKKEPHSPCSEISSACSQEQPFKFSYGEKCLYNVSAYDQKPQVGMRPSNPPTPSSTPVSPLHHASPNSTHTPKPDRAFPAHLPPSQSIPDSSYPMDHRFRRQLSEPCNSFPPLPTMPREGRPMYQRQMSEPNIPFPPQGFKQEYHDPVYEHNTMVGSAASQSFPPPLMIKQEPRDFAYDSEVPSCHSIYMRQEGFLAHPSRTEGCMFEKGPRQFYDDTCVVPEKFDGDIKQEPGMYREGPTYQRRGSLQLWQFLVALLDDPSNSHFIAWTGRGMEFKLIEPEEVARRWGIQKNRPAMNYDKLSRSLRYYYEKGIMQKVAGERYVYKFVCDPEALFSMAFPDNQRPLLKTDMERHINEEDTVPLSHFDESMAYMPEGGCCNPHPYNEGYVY
ETV5, sequence (P41161 whole entry): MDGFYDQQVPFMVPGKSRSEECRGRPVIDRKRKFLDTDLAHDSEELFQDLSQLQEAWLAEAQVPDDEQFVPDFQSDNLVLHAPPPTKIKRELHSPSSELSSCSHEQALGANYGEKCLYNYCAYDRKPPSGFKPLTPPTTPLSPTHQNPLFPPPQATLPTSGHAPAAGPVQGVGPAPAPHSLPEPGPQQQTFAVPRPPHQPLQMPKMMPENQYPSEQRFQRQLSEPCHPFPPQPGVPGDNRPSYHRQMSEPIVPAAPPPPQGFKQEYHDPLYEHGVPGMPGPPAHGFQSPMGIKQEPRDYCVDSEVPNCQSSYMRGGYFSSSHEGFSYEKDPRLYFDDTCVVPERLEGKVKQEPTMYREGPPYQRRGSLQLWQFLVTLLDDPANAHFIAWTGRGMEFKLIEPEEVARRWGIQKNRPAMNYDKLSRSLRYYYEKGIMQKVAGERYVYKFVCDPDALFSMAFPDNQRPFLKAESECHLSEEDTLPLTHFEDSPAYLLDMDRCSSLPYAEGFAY
ETV6, sequence (P41212 whole entry): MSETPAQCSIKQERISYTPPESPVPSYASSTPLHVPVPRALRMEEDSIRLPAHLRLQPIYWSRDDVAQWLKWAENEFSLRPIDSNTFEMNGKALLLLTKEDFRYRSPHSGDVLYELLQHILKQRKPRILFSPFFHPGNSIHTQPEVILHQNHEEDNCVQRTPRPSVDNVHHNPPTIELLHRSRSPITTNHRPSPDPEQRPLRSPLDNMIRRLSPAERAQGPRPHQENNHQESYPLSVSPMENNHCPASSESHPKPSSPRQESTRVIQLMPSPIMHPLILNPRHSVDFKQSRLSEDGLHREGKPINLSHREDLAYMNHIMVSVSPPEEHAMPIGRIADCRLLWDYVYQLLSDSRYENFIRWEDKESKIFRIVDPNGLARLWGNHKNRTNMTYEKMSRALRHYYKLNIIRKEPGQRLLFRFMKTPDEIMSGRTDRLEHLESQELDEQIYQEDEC

Regarding TTACTC, the binding signal with FEV was 1.21 fold enrichment (6-mer frequency, TF over GST control); with ETV5, 1.24 fold enrichment (6-mer frequency, TF over GST control); with HSF1 it was 1.49 fold enrichment (6-mer frequency, TF over GST control); with SPIC, 1.24 fold enrichment (6-mer frequency, TF over GST control); with ELF4 it was 1.29 fold enrichment (6-mer frequency, TF over GST control); in the experiment with ELK4, 1.34 fold enrichment (6-mer frequency, TF over GST control). For the same sequence, the binding signal in the experiment with ETV2 was 1.37 fold enrichment (6-mer frequency, TF over GST control); with ELF3 it was 1.43 fold enrichment (6-mer frequency, TF over GST control); with CRX, 1.91 fold enrichment (6-mer frequency, TF over GST control); in the experiment with ETV1, 1.32 fold enrichment (6-mer frequency, TF over GST control); with ERF, 1.27 fold enrichment (6-mer frequency, TF over GST control); in the experiment with ETV3L, 1.15 fold enrichment (6-mer frequency, TF over GST control). Moreover, the binding signal with ETS2 is 1.37 fold enrichment (6-mer frequency, TF over GST control); with SPDEF, 1.28 fold enrichment (6-mer frequency, TF over GST control); with ETV7, 1.29 fold enrichment (6-mer frequency, TF over GST control); with ELF5 it was 1.21 fold enrichment (6-mer frequency, TF over GST control); in the experiment with ETV3 it was 1.29 fold enrichment (6-mer frequency, TF over GST control); in the experiment with ETV6, 1.27 fold enrichment (6-mer frequency, TF over GST control).
